# Experimental data published in the supplement of paper PMC12067926.
# Values without a mark were called inactive.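 The calls were made as follows: active = growth AUC significantly below the DMSO wells by Dunnett test; inactive = the rest.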
# Tested on: Community 10
# Experiment: relative growth (AUC of 72 h growth curve relative to DMSO control, dAUC) (ratio); higher = more growth (less inhibition), active = hit call of the paper
# Conditions: 20 µM
# Procedure: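 Environmental bacterial isolates (Iceland stream sediment and Silwood Park soil) and whole stream-sediment communities were grown in LB from a 1:100 dilution with each pesticide at 20 µM (1% DMSO). A600 was read hourly for 72 h and the area under a spline-fitted growth curve (AUC) was computed. dAUC is the mean AUC of 3 biological replicates divided by the mean AUC of the DMSO controls. Significance was tested by Dunnett's test against the DMSO control.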
row,Compound,relative growth
1,CC(C)N1C(=O)N(c2ccccc2)CS/C1=N\C(C)(C)C,0.858
2,CNC(=O)Oc1cccc(/N=C/N(C)C)c1,0.8
3,Cc1c(COC(=O)[C@@H]2[C@H](/C=C(\Cl)C(F)(F)F)C2(C)C)cccc1-c1ccccc1 (racemic),0.993
4,CC(C)N1C(=O)c2ccccc2NS1(=O)=O,0.86
5,CC1=NNC(=O)N(/N=C/c2cccnc2)C1,0.983
6,Cc1cc(C(C#N)c2ccc(Cl)cc2)c(Cl)cc1NC(=O)c1cc(I)cc(I)c1O (stereo not given),0.677
7,N#Cc1sc2c(=O)c3ccccc3c(=O)c=2sc1C#N,1.16
8,CCCC1COC(Cn2cncn2)(c2ccc(Cl)cc2Cl)O1 (stereo not given),0.868
9,CC(COc1ccc(Oc2ccccc2)cc1)Oc1ccccn1 (stereo not given),1.01
10,CNC(=O)ON=C(C)SC,1.14
11,N#CCNC(=O)c1cnccc1C(F)(F)F,0.928
12,CCOc1ccc(C(C)(C)COCc2cccc(Oc3ccccc3)c2)cc1,1.02
13,CC1(C)[C@H](C(=O)O[C@H](C#N)c2cccc(Oc3ccccc3)c2)[C@@H]1C=C(Br)Br,0.964
14,O=C(O)CNCP(=O)(O)O,0.952
15,CS(=O)(=O)NC(=O)c1cc(Oc2ccc(C(F)(F)F)cc2Cl)ccc1[N+](=O)[O-],1.09
16,CC(Oc1ccc(Oc2nc3ccc(Cl)cc3o2)cc1)C(=O)O (stereo not given),1.15
17,CN/C(=N\[N+](=O)[O-])NCc1cnc(Cl)s1,0.931
18,C#CCN1C(=O)COc2cc(F)c(N3C(=O)C4=C(CCCC4)C3=O)cc21,0.871
19,C/C(=N\C#N)N(C)Cc1ccc(Cl)nc1,1.15
20,CC[C@H](C)[C@H]1O[C@]2(C=C[C@@H]1C)C[C@@H]1C[C@@H](C/C=C(\C)[C@@H](O[C@H]3C[C@H](OC)[C@@H](O[C@H]4C[C@H](OC)[C@@H](O)[C@H](C)O4)[C@H](C)O3)[C@@H](C)/C=C/C=C3\CO[C@@H]4[C@H](O)C(C)=C[C@@H](C(=O)O1)[C@]34O)O2.CO[C@H]1C[C@H](O[C@H]2[C@H](C)O[C@@H](O[C@@H]3/C(C)=C/C[C@@H]4C[C@@H](C[C@]5(C=C[C@H](C)[C@@H](C(C)C)O5)O4)OC(=O)[C@@H]4C=C(C)[C@@H](O)[C@H]5OC/C(=C\C=C\[C@@H]3C)[C@]54O)C[C@@H]2OC)O[C@@H](C)[C@@H]1O,0.898

row,Compound,relative growth
1,CC(C)NC(=O)N1CC(=O)N(c2cc(Cl)cc(Cl)c2)C1=O,1.01
2,CCN(CC)c1nc(C)cc(OP(=S)(OC)OC)n1,0.843
3,Oc1ccc(Cl)cc1Cc1cc(Cl)ccc1O,0.642
4,CCc1cnc(C2=NC(C)(C(C)C)C(=O)N2)c(C(=O)O)c1 (stereo not given),1.1
5,COCC(C)N(C(=O)CCl)c1c(C)csc1C (stereo not given),0.97
6,CCCSP(=O)(OCC)Oc1ccc(Br)cc1Cl (stereo not given),0.705
7,CCOc1cc(Oc2ccc(C(F)(F)F)cc2Cl)ccc1[N+](=O)[O-],0.824
8,CC(C)OC(=O)C(C(=O)OC(C)C)=C1SCCS1,0.804
9,CCOP(=S)(OCC)Oc1nc(Cl)c(Cl)cc1Cl,0.928
10,CCNC(=O)NC(=O)/C(C#N)=N/OC,1.03
11,Oc1ccccc1-c1ccccc1,0.954
12,CSc1nc(NC(C)C)nc(NC(C)C)n1,0.857
13,CC1(C)C(C=C(Cl)Cl)C1C(=O)OC(C#N)c1ccc(F)c(Oc2ccccc2)c1 (stereo not given),0.911
14,COCC(=O)N(c1c(C)cccc1C)[C@H](C)C(=O)OC,0.999
15,COC(=O)Nc1nc2ccccc2[nH]1,0.869
16,COCC(=O)N(c1c(C)cccc1C)C(C)C(=O)OC (stereo not given),1.06
17,CCOC(=O)OC1=C(c2cc(C)ccc2C)C(=O)N[C@]12CC[C@@H](OC)CC2,0.945
18,CC(C)(C)C(O)(CCc1ccc(Cl)cc1)Cn1cncn1 (stereo not given),0.835
19,COc1cc(C)c(C(=O)c2c(OC)ccc(Br)c2C)c(OC)c1OC,0.986
20,CC1(C)C(C(=O)OC(C#N)c2cccc(Oc3ccccc3)c2)C1(C)C (stereo not given),0.908
